Calls of active or inactive are those of the source. Unless noted, the rule behind the calls is not given here.
Columns and labels:
[1] = tested on: Wnt5a (protein binding on small-molecule microarray); test: small molecules binding Wnt5a protein – biophysical, small-molecule microarray, 635/667 nm fluorescence, primary screen (AID 1142); details: 635 nm fluorescence, higher = more signal;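 note: fluorescence read at 667 nm with signal to noise per printed feature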
[2] = ATP-based viability of Huh7 replicon cells – cell-based, CellTiter-Glo luminescence, basal, 48 h, cytotoxicity control for HCV replication inhibitor project, primary screen (AID 1143); details: higher = more signal, called active from +8 up or from −8 down;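 note: Huh7 hepatoma cells carrying a hepatitis C replication reporter with no stimulus; test concentration not given here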
[3] = Pseudomonas biofilm growth suppression – PAO1 strain, BacTiter-Glo luminescence, LB-PBS, primary screen (AID 1144); details: P. aeruginosa PAO1 biofilm, 12 h, higher = more signal
[4] = basal CRE-LacZ reporter activity in PC12 – cell-based, unstimulated, primary screen (AID 1145); details: no forskolin, luminescence, 4.5 h, higher = more signal, called active from +8 up or from −8 down
[5] = forskolin-driven CRE-LacZ activity in PC12 – cell-based, CRE-LacZ reporter, forskolin-stimulated, primary screen (AID 1146); details: luminescence, 4.5 h, higher = more signal, called active from +8 up or from −8 down;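 note: PC12 cells with 6xCRE LacZ reporter stimulated by forskolin 10 µM; beta-galactosidase reporter signal reflecting CREB driven transcription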
[6] = target: Streptavidin (Streptomyces avidinii) (UniProt P22629); test: compounds binding control protein streptavidin – biophysical, small-molecule microarray, 635/667 nm fluorescence, artefact control for SMM compound annotation, primary screen (AID 1147); details: higher = more signal;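 note: signal reflects streptavidin binding to arrayed compounds as a control protein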
Chain of Streptavidin (Streptomyces avidinii) (P22629 whole entry, looked up): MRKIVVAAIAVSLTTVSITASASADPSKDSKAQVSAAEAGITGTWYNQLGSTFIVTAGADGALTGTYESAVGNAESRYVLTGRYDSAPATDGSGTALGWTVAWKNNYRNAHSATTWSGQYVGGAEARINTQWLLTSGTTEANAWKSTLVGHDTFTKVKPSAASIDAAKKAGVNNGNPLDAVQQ

[7] = probe aInhba binding on compound microarray – biochemical, small-molecule microarray, 635/667 nm fluorescence, primary screen (AID 1148); details: higher = more signal;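 note: score merges 667nm spot fluorescence with signal-to-noise for antibody binding to printed compounds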
Torsin-1A (Homo sapiens) [8] = target: Torsin-1A (Homo sapiens) (UniProt O14656); test: TOR1A wild-type binding on microarray – cell lysate, small-molecule microarray, lysate, 635/667 nm, primary screen (AID 1149); details: COS7 hTOR1A-WT lysate, 635 nm fluorescence, higher = more signal
Chain of Torsin-1A (Homo sapiens) (O14656 whole entry, looked up): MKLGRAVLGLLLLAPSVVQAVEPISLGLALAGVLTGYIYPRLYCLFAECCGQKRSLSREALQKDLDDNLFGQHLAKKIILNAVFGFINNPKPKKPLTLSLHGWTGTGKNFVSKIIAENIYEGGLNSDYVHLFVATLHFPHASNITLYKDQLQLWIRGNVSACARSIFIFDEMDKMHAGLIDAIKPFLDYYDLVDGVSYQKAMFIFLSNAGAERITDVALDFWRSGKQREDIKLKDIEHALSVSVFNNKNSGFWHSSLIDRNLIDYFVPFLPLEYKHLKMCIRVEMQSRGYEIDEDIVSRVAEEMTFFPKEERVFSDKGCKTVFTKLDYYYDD

Torsin-1A (Homo sapiens) [9] = target: Torsin-1A (Homo sapiens) (UniProt O14656); test: torsin A mutant lysate binding on microarrays – cell lysate, small-molecule microarray, COS7 lysate, 635/667 nm fluorescence, primary screen (AID 1150); details: COS7 hTOR1A mutant lysate, 635 nm fluorescence, higher = more signal;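 note: score pools 667 nm emission and signal to noise measuring lysate protein binding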
[10] = tested on: Sonic hedgehog protein (Shh); test: Sonic hedgehog microarray binding compounds – biochemical, small-molecule microarray, 635/667 nm fluorescence, primary screen (AID 1151); details: 635 nm fluorescence, higher = more signal;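 note: Shh protein binding to compounds spotted on small-molecule microarray slides; score combines spot fluorescence intensity with signal-to-noise across triplicate slides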
[11] = optical density shifts of acrAB sulA E. coli – strain DRC41, OD650, 48 h, E. coli filamentation inducer project, primary screen (AID 1152); details: higher = more signal, called active from +8 up or from −8 down;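 note: E. coli MC1000 strain DRC41 lacking acrAB efflux pump and sulA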
[12] = probe aLefty1 binding on compound microarray – biochemical, small-molecule microarray, 635/667 nm fluorescence, primary screen (AID 1153); details: higher = more signal;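 note: score merges spot fluorescence with signal-to-noise ratio from the scanned slide images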
[13] = plasmodial surface anion channel blockers, osmotic lysis – cell-based, P. falciparum Indochina, OD700, 1 h, primary screen (AID 1154); details: P. falciparum Indochina infected RBC osmotic lysis, higher = more signal, called active from +8 up or from −8 down
[14] = plasmodial surface anion channel blockers, osmotic lysis – cell-based, P. falciparum Indochina, OD700, 2 h, primary screen (AID 1155);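 note: lysis reports solute entry through the parasite surface anion channel PSAC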; details: P. falciparum Indochina infected erythrocytes, higher = more signal, called active from +8 up or from −8 down
[15] = changes in parasitized red cell lysis, either direction – P. falciparum Indochina, OD700, 3 h, PSAC antagonist project, primary screen (AID 1156); details: P. falciparum-infected erythrocytes, osmotic lysis, higher = more signal, called active from +8 up or from −8 down
[16] = plasmodial surface anion channel blockers, osmotic lysis – cell-based, P. falciparum Indochina, OD700, 18 h, primary screen (AID 1157); details: P. falciparum Indochina infected erythrocytes, osmotic lysis OD700, 18 h; higher = more signal, called active from +8 up or from −8 down
[17] = S6 kinase pathway phospho-S6 level changes – cell-based, A549, cytoblot, luminescence, serum-stimulated, primary screen (AID 1158); details: 5 h, higher = more signal;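 note: serum-stimulated A549 lung adenocarcinoma cells; signal is phosphorylated S6 detected by cytoblot immunostaining with HRP secondary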
[18] = target: NADPH oxidase 2 (Homo sapiens) (UniProt P04839); test: compounds shifting NOX2 Amplex Red fluorescence – cell-based, HEK293-NOX2, PMA-stimulated, NOX inhibitor project, primary screen (AID 1159); details: 45 min, higher = more signal, called active from +8 up or from −8 down; note: test concentration not given here
Chain of NADPH oxidase 2 (Homo sapiens) (P04839 whole entry, looked up): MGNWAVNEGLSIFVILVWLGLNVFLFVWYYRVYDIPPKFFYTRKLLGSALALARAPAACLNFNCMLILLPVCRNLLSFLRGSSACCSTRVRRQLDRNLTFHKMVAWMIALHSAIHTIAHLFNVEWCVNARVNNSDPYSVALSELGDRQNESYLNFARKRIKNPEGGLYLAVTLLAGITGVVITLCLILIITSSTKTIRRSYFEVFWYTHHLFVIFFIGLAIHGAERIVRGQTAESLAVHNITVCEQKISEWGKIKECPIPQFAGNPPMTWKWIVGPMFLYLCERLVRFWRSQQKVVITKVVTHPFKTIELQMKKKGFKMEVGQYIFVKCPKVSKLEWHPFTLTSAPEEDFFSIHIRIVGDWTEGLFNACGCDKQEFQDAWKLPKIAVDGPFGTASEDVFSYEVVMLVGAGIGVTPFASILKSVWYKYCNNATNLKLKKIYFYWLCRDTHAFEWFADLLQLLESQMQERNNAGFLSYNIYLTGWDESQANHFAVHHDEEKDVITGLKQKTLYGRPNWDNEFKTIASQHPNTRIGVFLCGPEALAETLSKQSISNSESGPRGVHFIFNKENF

[19] = target: NADPH oxidase 4 (Homo sapiens) (UniProt Q9NPH5); test: compounds shifting NOX4 Amplex Red fluorescence – cell-based, HEK293-NOX4, tetracycline-induced, NOX inhibitor project, primary screen (AID 1160); details: HEK293-NOX4, Amplex Red H2O2 fluorescence, 45 min; higher = more signal, called active from +8 up or from −8 down
Chain of NADPH oxidase 4 (Homo sapiens) (Q9NPH5 whole entry, looked up): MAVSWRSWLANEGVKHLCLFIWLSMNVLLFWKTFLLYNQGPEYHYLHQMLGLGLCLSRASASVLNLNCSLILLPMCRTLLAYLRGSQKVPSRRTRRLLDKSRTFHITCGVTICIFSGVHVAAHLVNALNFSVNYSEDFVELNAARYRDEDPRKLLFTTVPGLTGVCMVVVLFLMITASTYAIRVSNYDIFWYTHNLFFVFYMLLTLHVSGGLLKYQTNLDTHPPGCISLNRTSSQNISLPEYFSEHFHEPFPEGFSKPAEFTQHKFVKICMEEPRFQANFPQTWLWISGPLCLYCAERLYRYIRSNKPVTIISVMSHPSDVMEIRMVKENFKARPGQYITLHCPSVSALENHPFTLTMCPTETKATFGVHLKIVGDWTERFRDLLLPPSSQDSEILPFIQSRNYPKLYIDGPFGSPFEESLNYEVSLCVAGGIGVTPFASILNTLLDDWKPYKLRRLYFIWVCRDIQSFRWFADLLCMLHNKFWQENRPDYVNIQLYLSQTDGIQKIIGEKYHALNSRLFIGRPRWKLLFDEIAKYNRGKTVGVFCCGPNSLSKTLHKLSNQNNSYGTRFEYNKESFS

[20] = target: NADPH oxidase 5 (Homo sapiens) (UniProt Q96PH1); test: compounds shifting NOX5 Amplex Red fluorescence – cell-based, HEK293-NOX5, NOX inhibitor project, primary screen (AID 1161); details: HEK293-NOX5, ionomycin, 45 min, higher = more signal
Chain of NADPH oxidase 5 (Homo sapiens) (Q96PH1 whole entry, looked up): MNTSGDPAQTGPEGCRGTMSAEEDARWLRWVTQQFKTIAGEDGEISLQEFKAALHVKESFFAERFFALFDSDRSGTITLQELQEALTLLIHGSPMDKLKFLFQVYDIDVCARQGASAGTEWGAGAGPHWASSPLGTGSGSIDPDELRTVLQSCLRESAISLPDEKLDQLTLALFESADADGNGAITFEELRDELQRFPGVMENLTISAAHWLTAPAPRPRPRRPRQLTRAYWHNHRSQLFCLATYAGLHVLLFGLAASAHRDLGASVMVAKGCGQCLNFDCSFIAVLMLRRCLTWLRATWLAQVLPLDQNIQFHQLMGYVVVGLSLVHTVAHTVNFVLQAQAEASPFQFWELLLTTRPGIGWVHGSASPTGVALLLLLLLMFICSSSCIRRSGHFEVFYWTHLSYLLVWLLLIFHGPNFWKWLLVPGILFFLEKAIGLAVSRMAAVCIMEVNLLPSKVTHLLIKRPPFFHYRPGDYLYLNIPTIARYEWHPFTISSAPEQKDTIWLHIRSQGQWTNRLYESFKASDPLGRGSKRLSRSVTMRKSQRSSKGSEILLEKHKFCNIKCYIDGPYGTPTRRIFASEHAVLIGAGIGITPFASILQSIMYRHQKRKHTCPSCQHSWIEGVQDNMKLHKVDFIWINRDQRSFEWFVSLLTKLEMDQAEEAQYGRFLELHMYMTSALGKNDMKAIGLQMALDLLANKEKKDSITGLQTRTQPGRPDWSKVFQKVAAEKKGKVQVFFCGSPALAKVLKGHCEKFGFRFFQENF

Structure (SMILES) | composite z-score [1] | z-score [2] | z-score [3] | z-score [4] | z-score [5] | composite z-score [6] | composite z-score [7] | composite z-score (Torsin-1A (Homo sapiens) [8]) | composite z-score (Torsin-1A (Homo sapiens) [9]) | composite z-score [10] | z-score [11] | composite z-score [12] | z-score [13] | z-score [14] | z-score [15] | z-score [16] | z-score [17] | z-score [18] | z-score [19] | z-score [20]
[N-]=[N+]=Nc1ccccc1C[C@@]1(C(=O)O)N=C(c2ccc(OCCCO)cc2)O[C@@H]1c1ccccc1 | 0.104 | -0.275 (inactive) | -0.078 (inactive) | -0.585 (inactive) | -0.218 (inactive) | 1.48 | 0.0633 | 0.0324 | 0.779 | -0.0424 | -0.265 (inactive) | 0.273 | 17.7 (active) | 1.37 (inactive) | -1.14 (inactive) | 0.245 (inactive) | -0.405 | -0.135 (inactive) | 1.27 (inactive) | 1.24
O=C(CS)NCCCCCCNC(=O)[C@H]1C[C@H]2C(=O)N[C@@H](Cc3ccccc3)C(=O)N2[C@H]1c1cccc(OCCO)c1 | 1.02 | 0.0054 (inactive) | -0.885 (inactive) | 0.285 (inactive) | -0.579 (inactive) | 1.22 | 0.177 | 0.78 | 1.06 | 1.72 | -0.405 (inactive) | 0.269 | 6 (inactive) | 0.988 (inactive) | -0.228 (inactive) | 0.351 (inactive) | 0.882 | 1.76 (inactive) | 0.441 (inactive) | -0.135
C[C@]1(C(=O)NC2CC2)c2ccccc2C(=O)N(Cc2ccc(OC(F)(F)F)cc2)[C@H]1c1ccc(CO)cc1 | -0.0135 | -0.0474 (inactive) | 0.244 (inactive) | 1.64 (inactive) | -0.103 (inactive) | -0.825 | 0.152 | 0.398 | 0.398 | -0.379 | 0.323 (inactive) | -0.0186 | 3.33 (inactive) | 0.258 (inactive) | 4.64 (inactive) | 0.0105 (inactive) | -0.111 | 0.264 (inactive) | 0.731 (inactive) | 0.138
O=C1O[C@@H](c2ccccc2)[C@@H](c2ccccc2)N2[C@@H](c3ccc(O)cc3)[C@]3(C(=O)Nc4ccc(C#CCCO)cc43)[C@@H](C(=O)Nc3nc4ccccc4s3)[C@H]12 | 0.106 | -0.486 (inactive) | 0.422 (inactive) | -0.195 (inactive) | 1.93 (inactive) | 0.103 | 0.0471 | -0.363 | 0.897 | 0.756 | 0.341 (inactive) | 0.139 | 1.35 (inactive) | 1.19 (inactive) | -0.743 (inactive) | 1.63 (inactive) | -0.435 | 1.1 (inactive) | 0.604 (inactive) | -0.073
CC1CC/C=C\[C@H]2OC34C=CCN(C(C)C)C(=O)[C@H]3N(CCCCCO)C(=O)[C@@H]4C2C(=O)O1 (stereo not given in full) | -0.432 | -0.262 (inactive) | 1.39 (inactive) | 1.67 (inactive) | -0.478 (inactive) | -1.16 | -0.157 | -1.14 | -0.751 | -0.375 | 0.881 (inactive) | -0.15 | -0.54 (inactive) | 0.0524 (inactive) | 0.66 (inactive) | 0.427 (inactive) | -0.61 | 0.745 (inactive) | -0.338 (inactive) | 1.05
CC(C)CN1C(=O)[C@@]2(Cc3ccccc31)c1ccccc1C(=O)N(Cc1ccccc1C(F)(F)F)[C@H]2c1ccc(CO)cc1 | -0.331 | -2.54 (inactive) | -1.53 (inactive) | 0.0655 (inactive) | -0.416 (inactive) | -0.0961 | -0.182 | -2.38 | -0.727 | -0.875 | 1.14 (inactive) | -0.345 | 0.21 (inactive) | -0.419 (inactive) | -0.495 (inactive) | -0.48 (inactive) | 2.04 | 0.0489 (inactive) | 0.771 (inactive) | 1.34
COc1ccc(C(O)C2C=CC3C(=O)N(C)C(=O)C3N2N2CCCCC2)cc1 (stereo not given) | 0.345 | 0.758 (inactive) | -0.3 (inactive) | 0.639 (inactive) | 0.104 (inactive) | 1.54 | 0.158 | 0.718 | 0.849 | -0.381 | -0.625 (inactive) | 0.381 | 1.41 (inactive) | 1.36 (inactive) | -0.138 (inactive) | 1.25 (inactive) | -0.734 | -0.378 (inactive) | -0.744 (inactive) | -0.369
O=C1O[C@@H](c2ccccc2)[C@@H](c2ccccc2)N2[C@@H](c3ccc(O)cc3)[C@]3(C(=O)Nc4ccc(C#CC5=CCCCC5)cc43)[C@@H](C(=O)N3CCN(c4ncccn4)CC3)[C@H]12 | 0.326 | -3.76 (inactive) | -1.07 (inactive) | -1.14 (inactive) | -0.286 (inactive) | 0.448 | 0.0633 | 0.6 | 0.836 | 1.21 | 1.29 (inactive) | 0.257 | 0.445 (inactive) | 0.35 (inactive) | -4.76 (inactive) | 0.614 (inactive) | 0.401 | 0.532 (inactive) | 0.278 (inactive) | 0.904
COCCOC(=O)N1C(=O)[C@@]2(c3cc(C#CC4(O)CCCCCC4)ccc31)[C@H](c1ccccc1OCCO)N1[C@H](c3ccccc3)[C@H](c3ccccc3)OC(=O)[C@H]1[C@@H]2C(N)=O | 0.448 | -6.31 (inactive) | 0.754 (inactive) | 0.245 (inactive) | 0.0169 (inactive) | 0.421 | -0.0494 | 0.749 | 0.761 | 1.97 | -0.552 (inactive) | -0.0046 | 4.08 (inactive) | 1.76 (inactive) | -0.971 (inactive) | 0.76 (inactive) | -0.255 | 1.8 (inactive) | -0.551 (inactive) | -0.269
O=C1C[C@]2(c3ccc([N+](=O)[O-])cc3)C(=O)N(Cc3ccccc3)c3cc(CO)ccc3[C@H]2N1CC12CC3CC(CC(C3)C1)C2 | -0.186 | 0.349 (inactive) | 0.435 (inactive) | -0.491 (inactive) | 0.245 (inactive) | -1.04 | -0.325 | -0.659 | 0.263 | -0.419 | -0.06 (inactive) | -0.678 | 0.556 (inactive) | 0.37 (inactive) | -0.401 (inactive) | 0.23 (inactive) | -0.218 | 0.135 (inactive) | 0.256 (inactive) | 0.664

— PubChem BioAssay
